D1 potentiator = potentiators of human D1 dopamine receptor. hit rate 0.036% among 360,000. AID 504651. potentiation, % at 10 µM. HEK293 TREx D1 cells, calcium flux, dopamine EC20 potentiation; in the data active = potentiation above about 30%; also: 0% is about no effect
Target sequence (P21728 whole entry, looked up): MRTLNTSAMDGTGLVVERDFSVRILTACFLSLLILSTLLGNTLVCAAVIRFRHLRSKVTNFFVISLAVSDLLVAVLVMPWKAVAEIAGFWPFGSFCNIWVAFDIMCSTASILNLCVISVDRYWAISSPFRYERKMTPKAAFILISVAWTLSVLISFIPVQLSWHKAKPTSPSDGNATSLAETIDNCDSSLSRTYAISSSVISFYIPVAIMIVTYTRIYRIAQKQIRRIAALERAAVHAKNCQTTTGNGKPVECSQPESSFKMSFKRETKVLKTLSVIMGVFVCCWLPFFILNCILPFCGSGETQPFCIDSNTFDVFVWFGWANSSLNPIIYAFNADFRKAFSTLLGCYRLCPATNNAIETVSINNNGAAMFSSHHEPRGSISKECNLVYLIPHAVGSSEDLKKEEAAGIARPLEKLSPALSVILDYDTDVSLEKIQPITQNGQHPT
Glioma ERSR ind = induces the endoplasmic reticulum stress response in human glioma cells; Potency, µM, for the others: at the top dose activation, most hits filed as activators; U87-MG GRP78 promoter luciferase reporter, 16 h; hit rate 0.02% among 420,000; AID 602332; active = well fitted activation curve with a large enough effect; also: potency is read from the fitted curve at half-maximal effect; series mostly up to about 76 µM; % of control where 0% means no effect; nearly all actives have a fitted effect of over 35% in size
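ERSR induction read as luciferase luminescence (Bright-Glo, 10 min at room temperature) in stably transfected human U87-MG glioma cells exposed to compounds for 16 h, using GRP78 as sensor.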
TRHR PAM = allosteric enhancers of human TRH receptor; P34981; enhancement, % at 2 µM; hit rate 0.66% among 360,000; AID 493056; TRHR cells, fluo-8 calcium fluorescence, EC20 TRH enhancement; in the data active = enhancement above about 30%; also: 0% is about no effect
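TRHR-expressing cells loaded with fluo-8 calcium dye were read kinetically (ex 480/em 530) during compound addition, then stimulated with an EC20 of TRH (10 nM final). Enhancement of the Gq-mediated intracellular calcium response was scored.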
D1 agonist = activates the human D1 dopamine receptor; HEK293 T-REx D1 cells, calcium flux, agonist mode; activation, % at 2 µM; hit rate 1% among 360,000; AID 504660; also: 0% is about no effect
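Tetracycline-induced HEK293 TREx D1 cells, force-coupled to calcium signalling, were dye-loaded with a no-wash calcium kit. Compound was pin-added after a 10 s baseline. Fluorescence was read kinetically at 1 cycle/s for 180 s, with calcium rises flagged as agonism.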
D1 antagonist = antagonists of human D1 dopamine receptor; hit rate 3.2% among 360,000; activity change, negative = inhibition, % at 10 µM; HEK293 TREx D1 cells, calcium flux, dopamine EC80; active compounds read low; in the data active = activity change below about -30%; also: % is scaled to controls: 0 for no effect and ±100 for the full control effect
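Cells carrying a force-coupled, tetracycline-inducible human D1 receptor report calcium flux. Each well gets a 10 s baseline, compound with 180 s monitoring, then an EC80 dopamine stimulus with a second 180 s kinetic read.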
TRHR agonist = agonists of human TRH receptor; P34981; activation, % at 2 µM; AID 493084; hit rate 0.18% among 360,000; TRHR cells, calcium flux fluo-8, FDSS agonist mode; also: 0% is about no effect
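In this calcium-flux screen, cells bearing human TRHR are dye-loaded with fluo-8, baselined for 10 cycles, then exposed to library compounds; positive kinetic calcium responses during the agonist phase mark hits, with TRH as control.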
Numbers without * were called inactive; nt = no result given. Sampled rows, rich in hits. Any-hit rate of the full collection: about 4%. Rule as the data show it, unless noted: active = activation above about 30%; inactive = the rest.

SMILES | D1 potentiator | Glioma ERSR ind | TRHR PAM | D1 agonist | D1 antagonist | TRHR agonist
COc1cc(-c2noc(-c3cc4cccc(C)c4oc3=O)n2)cc(OC)c1OC | -4 | 0% | 6 | 1 | 5 | -1
N#Cc1ccccc1S(=O)(=O)N1CCN(CC(=O)Nc2ccnn2C2CCCC2)CC1 | -1 | -4% | 0 | -1 | 0 | 0
CCC(C(=O)NCc1ccccc1OC)n1nc(C)n2c(cc3sccc32)c1=O (configuration not stated) | -4 | -3% | -8 | 2 | -15 | 1
CN(C)c1ccc(C=Nc2ccc(/C=C3\C=Cc4ccccc43)cc2)cc1 | nt | -3% | nt | nt | nt | nt
CN1CCN(NC(=O)c2cn(-c3ccccc3)nc2-c2cccc(Br)c2)CC1 | -10 | -5% | 1 | 14 | -33* | 1
CC(C1CC2CCC1C2)n1c(COc2ccccc2F)nnc1SCC(N)=O (configuration not stated) | 27 | -6% | 9 | 89* | 7 | 0
CC(C)(C)c1ccc(C(=O)NCCN2CCOCC2)cc1 | nt | 3% | nt | nt | nt | nt
O=C(O)C1CCCCC1C(=O)Nc1ccccc1Nc1ccccc1 (configuration not stated) | -8 | -2% | 24 | 3 | -41* | 0
O=C(CN1CCN(C2CCCCC2)CC1)c1c[nH]c2ccccc12 | -1 | -2% | 2 | 7 | -11 | 1
Clc1ccccc1CN1CCN(CCCc2ccccc2)CC1 | -8 | -5% | -4 | 3 | -19 | -3
Cc1ccccc1NC(=O)CN1CCCC1 | nt | -7% | nt | nt | nt | nt
CC(=O)C1=C(O)C(=O)N(CCNCCO)C1c1ccccc1 (configuration not stated) | -1 | -5% | -1 | 1 | 51 | 0
CC(CC(C)(C)C)CP(=O)(O)CC(C)CC(C)(C)C (configuration not stated) | nt | -1% | nt | nt | nt | nt
O=C(COC(=O)/C=C/c1ccc(F)cc1)Nc1cccc(S(=O)(=O)N2CCCC2)c1 | -3 | 0% | -3 | 0 | -13 | 1
Cc1ccc(NC(=O)C(=O)NCc2ccc(/C=C(/C#N)C(=O)NCc3cccnc3)o2)cc1 | -11 | -4% | 9 | 13 | -29 | -1
CCN(Cc1ccccc1)C(=O)Cn1cc(S(=O)(=O)Cc2cccc(Cl)c2)c2ccccc21 | -1 | -1% | -6 | 4 | -14 | 1
COC(=O)c1ccc(COC(=O)CNS(=O)(=O)c2ccccc2)cc1 | -8 | -3% | -5 | 3 | -12 | -1
CC(=O)OC[C@H]1O[C@@H](CCO/N=C2/[C@H]3O[C@@H]3[C@@H](O)[C@H]3[C@H]2CCn2c(=O)n(-c4ccccc4)c(=O)n23)C=C[C@@H]1OC(C)=O | nt | -3% | nt | nt | nt | nt
Cc1[nH]c2ccc(-c3n[nH]c(=S)n3Cc3ccccc3)cc2c1C | -6 | -4% | 4 | 7 | -32* | 2
CC(C)CNC(=O)CN1C(=O)NC2(CCCc3ccccc32)C1=O (configuration not stated) | -6 | 0% | 31* | 3 | -16 | -1
COc1cccc2c1C(=O)c1c(O)c3c(c(O)c1C2=O)C[C@](O)(C(C)=O)C[C@H]3O[C@@H]1C[C@@H](N)[C@@H](O)[C@@H](C)O1 | -4 | -1% | -7 | 3 | -35* | 10
COc1ccc(CCN2C(=O)CSC2c2cccc([N+](=O)[O-])c2)cc1OC (configuration not stated) | -4 | -3% | -5 | -2 | -30* | 0
CCOC(=O)c1sc(NC(=O)C2CC(=O)N(c3ccc(OC)cc3)C2)nc1C (configuration not stated) | 0 | -3% | -7 | 3 | -4 | 0
COc1ccccc1NC(=O)c1ccc(S(=O)(=O)N2CCC(C)CC2)cc1 | -4 | -5% | -11 | 2 | -32* | -1
Cc1noc(C)c1S(=O)(=O)Nc1ccc(C(=O)N2CCN(c3ccc(Cl)cc3)CC2)cc1 | -7 | -3% | -1 | 20 | -36* | 0
SMILES | D1 potentiator | Glioma ERSR ind | TRHR PAM | D1 agonist | D1 antagonist | TRHR agonist
COc1ccc(CNC(=O)c2ccc3nc(CCc4ccccc4)oc3c2)cc1 | -3 | 0% | 2 | 53* | -3 | 2
Cc1cccc(-c2cccc(C(=O)N3CCc4c(cnc(C)c4CNC(=O)c4cncs4)C3)c2)c1 | nt | -4% | nt | nt | nt | nt
NC(=O)c1ccc(NCC2COc3ccccc3O2)c([N+](=O)[O-])c1 (configuration not stated) | -9 | 4% | -1 | 8 | -37* | -1
Cc1cccn2c(=O)c3cc(C#N)c(=N)n(CCN4CCOCC4)c3nc12 | -5 | 2% | 32* | 1 | 12 | 0
COc1ccc(CN2CCC3(CCC(CNC(=O)c4ccco4)O3)CC2)c(OC)c1C (configuration not stated) | nt | -4% | nt | nt | nt | nt
COc1ccccc1N1CCN(C(=O)CSc2nnc(NC(=O)C3CCC3)s2)CC1 | -2 | -6% | -2 | 1 | 6 | 0
COc1ccc(COC(=O)c2c(C)nn(-c3ccccc3)c2Cl)cc1 | -7 | 1% | -9 | 25 | -37* | 1
C1=C(c2ccc3c(c2)CN(Cc2cccn2-c2ncccn2)CCO3)Cc2ccccc21 | nt | 1% | nt | nt | nt | nt
Cc1ccccc1NC(=O)c1ccc(Cn2cc([N+](=O)[O-])cn2)o1 | -2 | -4% | -7 | 2 | -13 | -2
CN(C)c1ccc(CNC(=O)c2cccc(NC(=O)N3CCSc4ncccc43)c2)cc1 | -2 | -1% | 18 | 0 | -23 | 0
Cc1ccc(-c2nc3cc(Cl)ccc3o2)cc1NC(=O)COc1ccccc1C | nt | 3% | nt | nt | nt | nt
NC(=O)c1c(NC(=O)c2ccccc2)sc2c1CCN(Cc1ccccc1)C2 | -10 | -5% | 0 | 216* | -9 | 53*
Cc1ccccc1Nc1nnc(SCC(=O)NCc2cccs2)s1 | -8 | -5% | 4 | 0 | -41* | 0
C=CCc1ccccc1OCCNCCCOC | -10 | -4% | 7 | 8 | -46* | 0
Oc1ccc(N=Nc2n[nH]c(-c3ccc(Br)cc3)n2)cc1 | 6 | 8% | 9 | 1 | -39* | 0
COC(=O)COc1ccc2c(=O)c(-c3ccccc3)coc2c1 | -4 | 1% | -1 | 10 | -42* | 0
COc1ccc(-c2cn3cccnc3n2)cc1NC(=O)c1ccc(Br)o1 | -5 | -5% | -6 | 6 | -22 | 2
CCc1cccc2cc(C(O)CNC(C)(C)C)oc12 (configuration not stated) | nt | 1% | nt | nt | nt | nt
CSc1ccc(/C=C2\C=Cc3ccccc32)cc1 | nt | 3% | nt | nt | nt | nt
CCC(=O)N1CCc2cc(Br)cc(S(=O)(=O)N3CCCC(C(=O)NCc4cccc(OC)c4)C3)c21 (configuration not stated) | -1 | -2% | 16 | 3 | -31* | -1
C#CCCCO/N=C1/C[C@@H](O)[C@@H](O)[C@@H]2[C@@H]3C(=O)N([C@@H](C)c4ccccc4)C(=O)[C@H]3CC[C@H]12 | nt | -1% | nt | nt | nt | nt
COC(=O)c1ccccc1NC(=O)c1cc(=O)c2ccc(C)c(C)c2o1 | 1 | 0% | 1 | 1 | -2 | 0
C[C@H](NC(=O)CNC(=O)[C@@H](NC(=O)[C@H](Cc1ccccc1)NC(=O)CNC(=O)CNC[C@@H](N)Cc1ccccc1)[C@@H](C)O)C(=O)N[C@@H](CCCN=C(N)N)C(=O)N[C@@H](CCCCN)C(=O)N[C@@H](CO)C(=O)N[C@@H](C)C(=O)N[C@@H](CCCN=C(N)N)C(=O)N[C@@H](CCCCN)C(N)=O | nt | -8% | nt | nt | nt | nt
S=c1ncc2n[nH]nc2[nH]1 | nt | -3% | nt | nt | nt | nt

Screening results deposited in PubChem by National Center for Advancing Translational Sciences (NCATS).
